# Assay results as given in the supplement of paper PMC10338343.
# ± gives the standard deviation.
# Test system: MILI (PIWIL2) piRISC loaded with piRNA #1 (26 nt)
# Assay: pre-steady-state target cleavage rate (min^-1); guide: piRNA #1 5'p-UGAGGUAGUAGGUUGUAUAGUAUCCA; MIWI and MILI are mouse PIWI proteins and EfPiwi is from a freshwater sponge; tags in brackets are library labels; higher = faster piRNA-guided slicing of the target
# Conditions: auxiliary factor: 500 nM mouse GTSF1
# Procedure, shortened: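 The pre-steady-state cleavage rate was obtained by Cleave-'n-Seq with a burst-and-steady-state fit. A transcribed, DNA-blocked target RNA library (0.1 nM) was mixed with 1 nM active affinity-purified piRISC carrying one synthetic guide, with or without 500 nM GTSF1 partner protein, in HEPES–potassium acetate buffer at 33 °C for 0–8 or 0–960 min. Uncleaved targets were sequenced and normalised to depth and to weakly complementary targets, with three trials pooled and k3 capped at 0.0001 min^-1.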
row,Sequence,pre-steady-state target cleavage rate
1,GGAGAGGAUACUUAACAACCUACUACCUCA,0.163 ± 0.013
2,GGAGACCUAUGAUUACUACCUACUAGCUCA,0.0036 ± 0.0032
3,GGAGACCUAUGAUUAGCAACCUACUACCUCA,0.00597 ± 0.0035
4,GGAGACCUAUGAUAUCACCUACUACCUCA,0.00625 ± 0.0026
5,GGAGACCUAUGUAUAGAACCUACUACCACA,0.0238 ± 0.0059
6,GGAGACCUAUGUAUACAACCUACUACUCA,0.063 ± 0.013
7,GGAGACCUAUCUAUUCUACCUACUACCUCA,0.0569 ± 0.0086
8,GGAGACCUAUCUAUACAAGCUACUACCUCA,0.193 ± 0.017
9,GGAGACGAUACUAAACAACCUACUAGCUCA,0.111 ± 0.019
10,GGAGACCUAACUAUCAACCUACUACCUCA,0.0603 ± 0.014
11,GGAGACCUAAGUAUACAUCCUACUACCUCA,0.0911 ± 0.0089
12,GGAGACCUAUCUAUACAACUUACUACCUCA,0.0156 ± 0.0023
13,GGAGACCUAUCUAUAGCAACCUACUACCUCA,0.0831 ± 0.016
14,GGAGACCUAUGAUAACUUGCUACUACCUCA,< 0.0001
15,GGAGAGGAUACUAUACAAGCUACUACCUGA,0.111 ± 0.015
16,GGAGAGGAUUCUAUUCAACCUACUACCUCA,0.174 ± 0.013
